# Laboratory results as given in publication PMC5540273 (PLoS ONE, 2017).
# “And” between values parts separate entries of the source, which are not always exact repeats. Identical values can stand only once. Like-named read-outs stand apart in the source and are kept apart here.
# Legend:
# PKMYT1 = conditions: concentration: 1 μM, replicates: in singlicate, n = 1
# PKN1 = conditions: concentration: 1 μM, replicates: in singlicate, n = 1
# PKN2 = conditions: concentration: 1 μM, replicates: in singlicate, n = 1
# PLK1 = conditions: concentration: 1 μM, replicates: in singlicate, n = 1
# PLK2 = conditions: concentration: 1 μM, replicates: in singlicate, n = 1
# PLK3 = conditions: concentration: 1 μM, replicates: in singlicate; n = 1
# PLK4 = conditions: concentration: 1 μM, replicates: in singlicate, n = 1
# PRKCD = conditions: concentration: 1 μM, replicates: in singlicate, n = 1
# PRKCE = conditions: concentration: 1 μM, replicates: in singlicate, n = 1
# PRKCH = conditions: concentration: 1 μM, replicates: in singlicate, n = 1
# PRKCI = conditions: concentration: 1 μM, replicates: in singlicate, n = 1
# PRKCQ = conditions: concentration: 1 μM, replicates: in singlicate, n = 1
# PRKD1 = conditions: concentration: 1 μM, replicates: in singlicate, n = 1
# PRKD2 = conditions: concentration: 1 μM, replicates: in singlicate, n = 1
# PRKD3 = conditions: concentration: 1 μM, replicates: in singlicate, n = 1
# PRKG1 = conditions: concentration: 1 μM, replicates: in singlicate, n = 1
# PRKG2 = conditions: concentration: 1 μM, replicates: in singlicate, n = 1
# PRKR = tested on: T1, PRKR; conditions: concentration: 1 μM, replicates: in singlicate, n = 1
# T1 construct: gene EIF2AK2
# PRKX = conditions: concentration: 1 μM, replicates: in singlicate, n = 1
# PRP4 = conditions: concentration: 1 μM, replicates: in singlicate, n = 1
# 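Further: KINOMEscan kinase panel screen.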
structure (smiles),measurement,setting,value
COc1ccc(CNC(=O)NC2CCN(c3ccnc(Nc4ccc(OC)cc4)n3)C2)cc1 (centres unmarked) [GSK1379727],%Inh,PKMYT1,2%
same,%Inh,PKN1,0%
same,%Inh,PKN2,0%
same,%Inh,PLK1,0%
same,%Inh,PLK2,0%
same,%Inh,PLK3,0%
same,%Inh,PLK4,0%
same,%Inh,PRKCD,0%
same,%Inh,PRKCE,15%
same,%Inh,PRKCH,17%
same,%Inh,PRKCI,12%
same,%Inh,PRKCQ,0%
same,%Inh,PRKD1,0%
same,%Inh,PRKD2,8%
same,%Inh,PRKD3,0%
same,%Inh,PRKG1,0%
same,%Inh,PRKG2,0%
same,%Inh,PRKR,0%
same,%Inh,PRKX,11%
same,%Inh,PRP4,23%
O=C(NCCNc1ccnc(Nc2ccc(F)cc2)n1)c1cc2ccccc2s1 [GSK1379874],%Inh,PKMYT1,0%
same,%Inh,PKN1,0%
same,%Inh,PKN2,0%
same,%Inh,PLK1,0%
same,%Inh,PLK2,0%
same,%Inh,PLK3,0%
same,%Inh,PLK4,0%
same,%Inh,PRKCD,0%
same,%Inh,PRKCE,5%
same,%Inh,PRKCH,17%
same,%Inh,PRKCI,0%
same,%Inh,PRKCQ,0%
same,%Inh,PRKD1,5%
same,%Inh,PRKD2,0%
same,%Inh,PRKD3,0%
same,%Inh,PRKG1,0%
same,%Inh,PRKG2,0%
same,%Inh,PRKR,0%
same,%Inh,PRKX,4%
same,%Inh,PRP4,49%
Cn1cc(-c2ccc3c(c2)CCN3C(=O)Cc2ccccc2Cl)c2c(N)ncnc21 [GSK2608885],%Inh,PKMYT1,18%
same,%Inh,PKN1,42%
same,%Inh,PKN2,31%
same,%Inh,PLK1,15%
same,%Inh,PLK2,51%
same,%Inh,PLK3,86%
same,%Inh,PLK4,55%
same,%Inh,PRKCD,51%
same,%Inh,PRKCE,7%
same,%Inh,PRKCH,54%
same,%Inh,PRKCI,10%
same,%Inh,PRKCQ,83%
same,%Inh,PRKD1,0%
same,%Inh,PRKD2,47%
same,%Inh,PRKD3,54%
same,%Inh,PRKG1,0%
same,%Inh,PRKG2,0%
same,%Inh,PRKR,0%
same,%Inh,PRKX,19%
same,%Inh,PRP4,8%
O=C(NOCC1CC1)c1ccc(F)c(F)c1Nc1ccc(I)cc1Cl,%Inh,PKMYT1,0%
same,%Inh,PKN1,0%
same,%Inh,PKN2,0%
same,%Inh,PLK1,0%
same,%Inh,PLK2,8%
same,%Inh,PLK3,0%
same,%Inh,PLK4,0%
same,%Inh,PRKCD,3%
same,%Inh,PRKCE,28%
same,%Inh,PRKCH,0%
same,%Inh,PRKCI,0%
same,%Inh,PRKCQ,0%
same,%Inh,PRKD1,8%
same,%Inh,PRKD2,0%
same,%Inh,PRKD3,0%
same,%Inh,PRKG1,0%
same,%Inh,PRKG2,0%
same,%Inh,PRKR,0%
same,%Inh,PRKX,0%
same,%Inh,PRP4,0%
COc1ccc(COc2cc(-n3cnc4ccccc43)sc2C(N)=O)cc1 [GSK1024304],%Inh,PKMYT1,0%
same,%Inh,PKN1,0%
same,%Inh,PKN2,0%
same,%Inh,PLK1,97.4%
same,%Inh,PLK2,90%
same,%Inh,PLK3,86%
same,%Inh,PLK4,4%
same,%Inh,PRKCD,4%
same,%Inh,PRKCE,0%
same,%Inh,PRKCH,0%
same,%Inh,PRKCI,0%
same,%Inh,PRKCQ,32%
same,%Inh,PRKD1,0%
same,%Inh,PRKD2,24%
same,%Inh,PRKD3,3%
same,%Inh,PRKG1,0%
same,%Inh,PRKG2,0%
same,%Inh,PRKR,0%
same,%Inh,PRKX,10%
same,%Inh,PRP4,11%
Cc1ccc(NC(=O)c2ccnc(N3CCN(C)CC3)c2)cc1-c1ccc(C(=O)NCC2CC2)cc1 [GW775604],%Inh,PKMYT1,9%
same,%Inh,PKN1,0%
same,%Inh,PKN2,0%
same,%Inh,PLK1,6%
same,%Inh,PLK2,7%
same,%Inh,PLK3,5%
same,%Inh,PLK4,0%
same,%Inh,PRKCD,0%
same,%Inh,PRKCE,0%
same,%Inh,PRKCH,0%
same,%Inh,PRKCI,0%
same,%Inh,PRKCQ,0%
same,%Inh,PRKD1,0%
same,%Inh,PRKD2,2%
same,%Inh,PRKD3,0%
same,%Inh,PRKG1,0%
same,%Inh,PRKG2,0%
same,%Inh,PRKR,0%
same,%Inh,PRKX,0%
same,%Inh,PRP4,0%
NCCNS(=O)(=O)c1ccc(-c2ccnc3[nH]ccc23)cc1 [GSK977617],%Inh,PKMYT1; 1 µM,5% and 0%
same,%Inh,PKN1; 1 µM,44% and 19%
same,%Inh,PKN2; 1 µM,66% and 50%
same,%Inh,PLK1; 1 µM,6% and 2%
same,%Inh,PLK2; 1 µM,10% and 0%
same,%Inh,PLK3,0%
same,%Inh,PLK4; 1 µM,26% and 24%
same,%Inh,PRKCD; 1 µM,97.7% and 95.2%
same,%Inh,PRKCE; 1 µM,96.8% and 68%
same,%Inh,PRKCH; 1 µM,95% and 91%
same,%Inh,PRKCI; 1 µM,56% and 47%
same,%Inh,PRKCQ; 1 µM,86% and 70%
same,%Inh,PRKD1; 1 µM,49% and 33%
same,%Inh,PRKD2; 1 µM,51% and 23%
same,%Inh,PRKD3; 1 µM,45% and 33%
same,%Inh,PRKG1; 1 µM,97.6% and 96.7%
same,%Inh,PRKG2; 1 µM,98.6% and 98%
same,%Inh,PRKR; 1 µM,52% and 42%
same,%Inh,PRKX; 1 µM,94.7% and 92.2%
same,%Inh,PRP4; 1 µM,28% and 20%
c1ccc(-c2cc(-c3c[nH]nc3-c3ccccn3)ccn2)cc1 [GW576604],%Inh,PKMYT1,3%
same,%Inh,PKN1,9%
same,%Inh,PKN2,0%
same,%Inh,PLK1,0%
same,%Inh,PLK2,0%
same,%Inh,PLK3,0%
same,%Inh,PLK4,0%
same,%Inh,PRKCD,0%
same,%Inh,PRKCE,0%
same,%Inh,PRKCH,0%
same,%Inh,PRKCI,23%
same,%Inh,PRKCQ,0%
same,%Inh,PRKD1,67%
same,%Inh,PRKD2,49%
same,%Inh,PRKD3,50%
same,%Inh,PRKG1,0%
same,%Inh,PRKG2,0%
same,%Inh,PRKR,3%
same,%Inh,PRKX,0%
same,%Inh,PRP4,22%
NS(=O)(=O)c1cccc(-c2ccc3ncc(N4CCOCC4)nc3c2)c1 [GSK1535721],%Inh,PKMYT1,1%
same,%Inh,PKN1,0%
same,%Inh,PKN2,0%
same,%Inh,PLK1,0%
same,%Inh,PLK2,0%
same,%Inh,PLK3,5%
same,%Inh,PLK4,15%
same,%Inh,PRKCD,4%
same,%Inh,PRKCE,1%
same,%Inh,PRKCH,8%
same,%Inh,PRKCI,21%
same,%Inh,PRKCQ,2%
same,%Inh,PRKD1,0%
same,%Inh,PRKD2,20%
same,%Inh,PRKD3,0%
same,%Inh,PRKG1,0%
same,%Inh,PRKG2,14%
same,%Inh,PRKR,10%
same,%Inh,PRKX,0%
same,%Inh,PRP4,2%
COc1ccc(Nc2ncc(C#N)c(Nc3ccccc3C(N)=O)n2)cc1N1CCN(C)CC1.Cl [GSK1558669],%Inh,PKMYT1,41%
same,%Inh,PKN1,83%
same,%Inh,PKN2,78%
same,%Inh,PLK1,100%
same,%Inh,PLK2,100%
same,%Inh,PLK3,100%
same,%Inh,PLK4,99.8%
same,%Inh,PRKCD,94%
same,%Inh,PRKCE,94.4%
same,%Inh,PRKCH,86%
same,%Inh,PRKCI,96.6%
same,%Inh,PRKCQ,96.5%
same,%Inh,PRKD1,93.1%
same,%Inh,PRKD2,89%
same,%Inh,PRKD3,99%
same,%Inh,PRKG1,76%
same,%Inh,PRKG2,54%
same,%Inh,PRKR,87%
same,%Inh,PRKX,52%
same,%Inh,PRP4,79%
